Experimental data from PubChem BioAssay (NCATS).
Results filed as inconclusive are left out. The source made the active and inactive calls. Unless noted, calls follow the shape of the dose curve; as a rule, active = well fitted inhibition curve with a large enough effect; inconclusive = small, poorly fitted or top-dose-only effect; inactive = no such curve, though single readings can be large or run the other way.

biological target: Muscarinic acetylcholine receptor M1 (Rattus norvegicus) (UniProt P08482); assay: qHTS Assay for Antagonists of Acetylcholine Muscarinic M1 Receptor: Kinetic Measurement of Intracellular Calcium Response (AID 943); settings: M1-expressing cells, kinetic intracellular calcium fluorescence; series mostly up to 35.3 µM; activity change, negative = inhibition: at the top concentration;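 also: Fluo-4 calcium signal as peak divided by basal fluorescence over 4 min; nearly all actives have a fitted effect of over 75% in size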
Sequence (P08482 whole entry, looked up): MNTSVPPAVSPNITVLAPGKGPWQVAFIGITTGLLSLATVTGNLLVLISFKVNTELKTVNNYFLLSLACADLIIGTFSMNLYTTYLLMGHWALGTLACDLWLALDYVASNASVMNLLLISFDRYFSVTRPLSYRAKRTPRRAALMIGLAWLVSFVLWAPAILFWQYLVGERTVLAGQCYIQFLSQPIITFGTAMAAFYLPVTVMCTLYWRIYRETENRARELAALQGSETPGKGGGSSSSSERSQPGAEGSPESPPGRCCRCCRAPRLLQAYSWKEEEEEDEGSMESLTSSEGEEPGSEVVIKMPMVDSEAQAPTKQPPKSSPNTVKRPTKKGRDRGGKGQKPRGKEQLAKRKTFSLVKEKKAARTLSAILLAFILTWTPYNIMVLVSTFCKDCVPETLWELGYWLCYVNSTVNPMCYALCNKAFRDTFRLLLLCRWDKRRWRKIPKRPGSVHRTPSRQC
Method in brief: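 Antagonism is measured as inhibition of the carbachol-evoked calcium rise in CHO cells transfected with rat M1. Cells are dye-loaded, exposed to compound for 10 min, then stimulated with 100 nM carbachol (EC80).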

| SMILES | activity change, negative = inhibition |
| --- | --- |
| CC(=O)N[C@@H](Cc1c[nH]c2ccccc12)C(=O)OCc1cc(C(F)(F)F)cc(C(F)(F)F)c1 | -24.7% (inactive) |
| NC(N)=NC(N)=Nc1ccccc1 | -43.7% (inactive) |
| CNC(=O)c1cc2c(cn1)[nH]c1ccccc12 | -31.6% (inactive) |
| O=C(O)c1ccccc1Nc1ccccc1 | -10.8% (inactive) |
| Cn1c(=O)c2[nH]c(C3CCCC3)nc2n(C)c1=O | 68.9% (inactive) |
| O=C(O)c1ccccc1Nc1cccc(OCc2ccc3ccccc3n2)c1 | -40.1% (inactive) |
| Cn1c(=O)c2[nH]c(-c3ccc(S(=O)(=O)O)cc3)nc2n(C)c1=O | -29.1% (inactive) |
| Nc1nc2ccc(Cl)cc2c2nc(-c3ccco3)nn12 | 13.3% (inactive) |
| O=C(O)/C=C/c1ccc(O)c(O)c1 | -25.9% (inactive) |
| COCc1nc2c([nH]1)c(=O)n(C)c(=O)n2CC(C)C | -43.6% (inactive) |
| O=C(O)c1cc2cc(F)ccc2[nH]1 | -32.4% (inactive) |
| O=C1Cc2c([nH]c3ccc(Br)cc23)-c2ccccc2N1 | -10.7% (inactive) |
| C[C@H](NC(=O)/C(C#N)=C/c1ccc(O)c(O)c1)c1ccccc1 | -45.7% (inactive) |

biological target: Muscarinic acetylcholine receptor M1 (Rattus norvegicus) (UniProt P08482); assay: qHTS Assay for Antagonists of Acetylcholine Muscarinic M1 Receptor: Measurement of IP-One Response (AID 944); settings: CHO-M1 cells, IP-One HTRF, antagonist mode; series mostly up to 46.1 µM; activity change, negative = inhibition: at the top concentration; also: nearly all actives have a fitted effect of over 75% in size
Method in brief: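 Antagonist mode with rat M1 receptor transfected into CHO cells. Compound is added first for 10 min, carbachol at its EC80 follows for 30 min, and lysis reagents then allow TR-FRET detection of accumulated IP1.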

| SMILES | activity change, negative = inhibition |
| --- | --- |
| CC(=O)N[C@@H](Cc1c[nH]c2ccccc12)C(=O)OCc1cc(C(F)(F)F)cc(C(F)(F)F)c1 | -31% (inactive) |
| NC(N)=NC(N)=Nc1ccccc1 | -40.7% (inactive) |
| CNC(=O)c1cc2c(cn1)[nH]c1ccccc12 | -27.2% (inactive) |
| O=c1cc(-c2ccccc2)[nH]c2nc(Cl)ccc12 | -8.3% (inactive) |
| O=C(O)c1ccccc1Nc1ccccc1 | 5.86% (inactive) |
| Cn1c(=O)c2[nH]c(C3CCCC3)nc2n(C)c1=O | 13.9% (inactive) |
| O=C(O)c1ccccc1Nc1cccc(OCc2ccc3ccccc3n2)c1 | -20.1% (inactive) |
| Cn1c(=O)c2[nH]c(-c3ccc(S(=O)(=O)O)cc3)nc2n(C)c1=O | 47.7% (inactive) |
| Nc1nc2ccc(Cl)cc2c2nc(-c3ccco3)nn12 | -28.2% (inactive) |
| O=C(O)/C=C/c1ccc(O)c(O)c1 | -46.3% (inactive) |
| COCc1nc2c([nH]1)c(=O)n(C)c(=O)n2CC(C)C | 11.7% (inactive) |
| O=c1[nH]c(=O)c2nc3ccccc3nc2[nH]1 | -16.1% (inactive) |
| O=C(O)c1cc2cc(F)ccc2[nH]1 | 9.26% (inactive) |
| CC(C)Cn1c(=O)n(C)c(=O)c2[nH]cnc21 | -19.9% (inactive) |
| Cn1cc(C(=O)OCC2CCN(CCNS(C)(=O)=O)CC2)c2ccccc21 | -27.9% (inactive) |
| NCCCCN | -20% (inactive) |
| CCn1c(=O)[nH]c2cc(Cl)c(Cl)cc21 | -18.3% (inactive) |
| C[C@H](NC(=O)/C(C#N)=C/c1ccc(O)c(O)c1)c1ccccc1 | -36.4% (inactive) |
| N=C(N)SCCN | -25.2% (inactive) |
| O=C(N[C@@H](Cc1ccccc1)C(=O)CCl)OCc1ccccc1 | -14.2% (inactive) |
| Cn1ccnc1 | -1.34% (inactive) |
| NCCCCN=C(N)N | -22% (inactive) |

biological target: Pyruvate kinase (Leishmania mexicana) (UniProt Q27686); assay: qHTS Validation Assay for Inhibitors of Leishmania Mexicana Pyruvate Kinase (AID 945);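 also: 0% = DMSO only neutral control wells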; settings: purified L. mexicana pyruvate kinase, enzyme activity, E451W mutant enzyme; series mostly up to 57.5 µM; activity change, negative = inhibition: at the top concentration
Sequence (Q27686 2-499 E452W): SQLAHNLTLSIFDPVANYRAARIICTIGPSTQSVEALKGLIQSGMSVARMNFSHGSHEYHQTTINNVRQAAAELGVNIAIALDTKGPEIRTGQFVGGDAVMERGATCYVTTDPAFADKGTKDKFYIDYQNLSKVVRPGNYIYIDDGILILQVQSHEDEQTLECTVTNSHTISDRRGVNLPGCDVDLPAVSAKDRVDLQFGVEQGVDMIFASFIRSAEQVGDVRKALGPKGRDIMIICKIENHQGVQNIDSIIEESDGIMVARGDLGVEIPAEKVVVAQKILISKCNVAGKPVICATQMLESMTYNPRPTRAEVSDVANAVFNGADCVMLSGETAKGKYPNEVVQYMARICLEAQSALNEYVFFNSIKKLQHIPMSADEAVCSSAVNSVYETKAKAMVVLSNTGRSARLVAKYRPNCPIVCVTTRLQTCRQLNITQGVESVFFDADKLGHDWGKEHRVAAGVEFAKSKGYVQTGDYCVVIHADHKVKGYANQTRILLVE
Method in brief: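 Eight-point qHTS titrations; enzyme 0.2 nM LmPYK (E451W mutant); substrates 0.5 mM PEP, 0.1 mM ADP; 7 mM MgCl2; 1 h room temperature; PKLight luminescence normalized to neutral control.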

| SMILES | activity change, negative = inhibition | Potency |
| --- | --- | --- |
| CC(=O)N[C@@H](Cc1c[nH]c2ccccc12)C(=O)OCc1cc(C(F)(F)F)cc(C(F)(F)F)c1 | -4.34% (inactive) |  |
| NC(N)=NC(N)=Nc1ccccc1 | -7.52% (inactive) |  |
| CC(C)NC[C@H](O)COc1ccc(CC(N)=O)cc1 |  | inactive |
| O=c1cc(-c2ccccc2)[nH]c2nc(Cl)ccc12 | 8.1% (inactive) |  |
| O=[N+]([O-])c1cccc2c(Br)[nH]nc12 | -5.93% (inactive) |  |
| O=C(O)c1ccccc1Nc1ccccc1 | 4.75% (inactive) |  |
| Cn1c(=O)c2[nH]c(C3CCCC3)nc2n(C)c1=O | 6.04% (inactive) |  |
| O=C(O)c1ccccc1Nc1cccc(OCc2ccc3ccccc3n2)c1 | 11.2% (inactive) |  |
| CC(=O)NNC(=O)N1Cc2ccccc2Oc2ccc(Cl)cc21 | -2.98% (inactive) |  |
| Cn1c(=O)c2[nH]c(-c3ccc(S(=O)(=O)O)cc3)nc2n(C)c1=O | -18.8% (inactive) |  |
| CCCc1c(-c2ccc(O)cc2)nn(-c2ccc(O)cc2)c1-c1ccc(O)cc1 | 3.06% (inactive) |  |
| Nc1nc2ccc(Cl)cc2c2nc(-c3ccco3)nn12 | 3.88% (inactive) |  |
| O=C(O)/C=C/c1ccc(O)c(O)c1 | 10.9% (inactive) |  |
| COCc1nc2c([nH]1)c(=O)n(C)c(=O)n2CC(C)C | -13% (inactive) |  |
| O=c1[nH]c(=O)c2nc3ccccc3nc2[nH]1 | 0.229% (inactive) |  |
| O=C(O)c1cc2cc(F)ccc2[nH]1 | 7.52% (inactive) |  |
| CC(C)Cn1c(=O)n(C)c(=O)c2[nH]cnc21 | -5.54% (inactive) |  |
| Cn1cc(C(=O)OCC2CCN(CCNS(C)(=O)=O)CC2)c2ccccc21 | -15.9% (inactive) |  |
| NCCCCN | 5.95% (inactive) |  |
| OC1(c2ccc(Cl)cc2)CCN(Cc2c[nH]c3ccccc23)CC1 | -15.4% (inactive) |  |
| CCn1c(=O)[nH]c2cc(Cl)c(Cl)cc21 | 7.35% (inactive) |  |
| C[C@H](NC(=O)/C(C#N)=C/c1ccc(O)c(O)c1)c1ccccc1 | 6.56% (inactive) |  |
| N=C(N)SCCN | -2.93% (inactive) |  |
| O=C(N[C@@H](Cc1ccccc1)C(=O)CCl)OCc1ccccc1 | -17.8% (inactive) |  |
| Cn1ccnc1 | 4.15% (inactive) |  |
| NCCCCN=C(N)N | 1.36% (inactive) |  |

biological target: Pyruvate kinase PKM (Homo sapiens) (UniProt P14618); assay: qHTS Assay for Activators of Human Muscle Pyruvate Kinase (AID 954; active = well fitted curve in the direction sought with a large enough effect, not every such curve was filed as active;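 also: 0% = uninhibited enzyme and -100% = no enzyme or full thiadiazolimine inhibition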); settings: purified human muscle pyruvate kinase, luciferase-coupled luminescence, 1 h; series mostly up to 57.5 µM; activity change, negative = inhibition: at the top concentration
Sequence (P14618 whole entry, looked up): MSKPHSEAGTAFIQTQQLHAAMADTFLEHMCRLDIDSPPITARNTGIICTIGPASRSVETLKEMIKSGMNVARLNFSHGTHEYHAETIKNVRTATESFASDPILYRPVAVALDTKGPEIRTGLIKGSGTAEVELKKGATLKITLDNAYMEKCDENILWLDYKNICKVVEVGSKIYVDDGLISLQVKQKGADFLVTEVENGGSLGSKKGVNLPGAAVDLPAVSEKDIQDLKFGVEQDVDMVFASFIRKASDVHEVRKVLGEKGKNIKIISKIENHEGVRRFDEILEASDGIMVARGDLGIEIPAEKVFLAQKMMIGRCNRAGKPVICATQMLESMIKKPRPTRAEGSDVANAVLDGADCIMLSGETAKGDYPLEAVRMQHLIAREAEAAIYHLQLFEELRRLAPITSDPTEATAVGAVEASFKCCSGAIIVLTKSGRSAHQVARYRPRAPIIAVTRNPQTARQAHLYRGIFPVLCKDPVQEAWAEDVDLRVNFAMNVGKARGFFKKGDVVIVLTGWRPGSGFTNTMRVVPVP
Method in brief: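 ATP production by PKM2 detected via luciferase luminescence after 1 h room-temperature reaction (0.1 nM enzyme, PEP at Km 0.5 mM, ADP 0.1 mM, pH 7.2 imidazole buffer). Inhibition scaled to no-enzyme control; activation referenced to 0.3 nM enzyme wells.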

| SMILES | activity change, negative = inhibition |
| --- | --- |
| CC(=O)N[C@@H](Cc1c[nH]c2ccccc12)C(=O)OCc1cc(C(F)(F)F)cc(C(F)(F)F)c1 | -15.9% (inactive) |
| NC(N)=NC(N)=Nc1ccccc1 | -6.33% (inactive) |
| CNC(=O)c1cc2c(cn1)[nH]c1ccccc12 | -42.6% (inactive) |
| O=c1cc(-c2ccccc2)[nH]c2nc(Cl)ccc12 | -9.98% (inactive) |
| O=[N+]([O-])c1cccc2c(Br)[nH]nc12 | 14.4% (inactive) |
| O=C(O)c1ccccc1Nc1ccccc1 | -21.2% (inactive) |
| Cn1c(=O)c2[nH]c(-c3ccc(S(=O)(=O)O)cc3)nc2n(C)c1=O | -13.3% (inactive) |
| CCCc1c(-c2ccc(O)cc2)nn(-c2ccc(O)cc2)c1-c1ccc(O)cc1 | -10.2% (inactive) |
| Nc1nc2ccc(Cl)cc2c2nc(-c3ccco3)nn12 | -9.38% (inactive) |
| O=C(O)/C=C/c1ccc(O)c(O)c1 | -17.1% (inactive) |
| COCc1nc2c([nH]1)c(=O)n(C)c(=O)n2CC(C)C | -26% (inactive) |
| O=c1[nH]c(=O)c2nc3ccccc3nc2[nH]1 | 18.6% (inactive) |
| O=C(O)c1cc2cc(F)ccc2[nH]1 | 9.93% (inactive) |
| Cn1cc(C(=O)OCC2CCN(CCNS(C)(=O)=O)CC2)c2ccccc21 | -27.5% (inactive) |
| OC1(c2ccc(Cl)cc2)CCN(Cc2c[nH]c3ccccc23)CC1 | -4.53% (inactive) |
| CCn1c(=O)[nH]c2cc(Cl)c(Cl)cc21 | -7.23% (inactive) |
| C[C@H](NC(=O)/C(C#N)=C/c1ccc(O)c(O)c1)c1ccccc1 | -17.4% (inactive) |
| Cn1ccnc1 | -12.3% (inactive) |
| NCCCCN=C(N)N | -2.95% (inactive) |
